{"source": "PubChem BioAssay", "note": "Several values for one entry are separate records, joined by “and”; a condition that tells them apart may be missing. Equal entries are not always repeated."}
{"test": "growth inhibition of RCMB18 medulloblastoma cells, cell-based, cisplatin and BGB IC40 combos (AID 1671462);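 further: cells exposed to compound for four days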", "conditions": "cisplatin combo, at 5 µM, stronger effect = higher value", "units": {"inhibition": "%"}}
{"smiles": "CC(Oc1cc(-c2cnn(C3CCNCC3)c2)cnc1N)c1c(Cl)ccc(F)c1Cl", "note": "(stereo unspecified)", "inhibition": 34.5}
{"smiles": "O=C(O)c1cc2cccc([N+](=O)[O-])c2[nH]1", "inhibition": 27.1}
{"smiles": "O=c1[nH]c(=O)n(C2CC(O)C(CO)O2)cc1I", "note": "(stereo unspecified)", "inhibition": -28.2}
{"test": "growth inhibition of RCMB18 medulloblastoma cells, cell-based, cisplatin and BGB IC40 combos (AID 1671462);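 further: cells exposed to compound for four days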", "conditions": "measured here: BGB IC40 combination, at 0.05 µM, stronger effect = higher value"}
{"smiles": "COc1ccccc1S(=O)(=O)Nc1ccc2c(c1)CN(C)C(=O)N2", "inhibition": "-26.3%"}
{"smiles": "Cc1cc(C#N)cc(C)c1Oc1nc(Nc2ccc(C#N)cc2)nc(N)c1Br", "inhibition": "-39.7%"}
{"smiles": "Nc1ncn(C2OC(CO)C(O)C2O)c(=O)n1", "note": "(stereo unspecified)", "inhibition": "-6.06%"}
{"smiles": "Cc1cc(C)c(Nc2ccnc(Nc3ccc(C#N)cc3)n2)c(C)c1", "inhibition": "-21.8%"}
{"smiles": "COc1ccc(CC(N)C(=O)NC2C(CO)OC(n3cnc4c(N(C)C)ncnc43)C2O)cc1", "note": "(stereo unspecified)", "inhibition": "-32% and 8.46%"}
{"smiles": "O=c1ccn(C2OC(CO)C(O)C2O)c(=O)[nH]1", "note": "(stereo unspecified)", "inhibition": "15.8% and -34.3%"}
{"smiles": "CC=C1NC(=O)C2CSSCCC=CC(CC(=O)NC(C(C)C)C(=O)N2)OC(=O)C(C(C)C)NC1=O", "note": "(stereo unspecified)", "inhibition": "78.9% and 79.8%"}
{"smiles": "CN(C)CC(=O)Nc1ccc2[nH]c(=O)c3ccccc3c2c1", "inhibition": "1.7% and -24.6% and -7.83%"}
{"smiles": "CC1OC(n2cc(F)c(=O)[nH]c2=O)C(O)C1O", "note": "(stereo unspecified)", "inhibition": "-8.2%"}
{"smiles": "Nc1ccn(C2OC(CO)C(O)C2(F)F)c(=O)n1", "note": "(stereo unspecified)", "inhibition": "-10.4% and -39% and -30%"}
{"smiles": "Cc1cn(C2CC(N=[N+]=[N-])C(CO)O2)c(=O)[nH]c1=O", "note": "(stereo unspecified)", "inhibition": "-27% and -25%"}
{"smiles": "CC(C=CC(=O)NO)=CC(C)C(=O)c1ccc(N(C)C)cc1", "note": "(stereo unspecified)", "inhibition": "13.5%"}
{"smiles": "NC(=S)NN=Cc1ncccc1N", "inhibition": "-6.51%"}
{"smiles": "CC(C)(C#N)c1ccc(N2C(=O)OCc3cnc4ccc(-c5cnc6ccccc6c5)cc4c32)cc1", "inhibition": "-35.7%"}
{"smiles": "CC1CN(c2c(F)c(N)c3c(=O)c(C(=O)O)cn(C4CC4)c3c2F)CC(C)N1", "note": "(stereo unspecified)", "inhibition": "11.2%"}
{"smiles": "CCCCN(Cc1ccc(C(=O)NO)cc1)C(=O)Nc1ccccc1", "inhibition": "-4.7% and 0.072%"}
{"smiles": "O=c1[nH]cnc2c1ncn2C1OC(CO)C(O)C1O", "note": "(stereo unspecified)", "inhibition": "-8.27% and -1.88%"}
{"smiles": "Cc1cc(C=CC#N)cc(C)c1Nc1ccnc(Nc2ccc(C#N)cc2)n1", "inhibition": "-40.8%"}
{"smiles": "CC(Oc1cc(-c2cnn(C3CCNCC3)c2)cnc1N)c1c(Cl)ccc(F)c1Cl", "note": "(stereo unspecified)", "inhibition": "5.63%"}
{"smiles": "O=C(O)c1cc2cccc([N+](=O)[O-])c2[nH]1", "inhibition": "-14.6%"}
{"smiles": "O=c1[nH]c(=O)n(C2CC(O)C(CO)O2)cc1I", "note": "(stereo unspecified)", "inhibition": "-1.89%"}
{"test": "growth inhibition of RCMB18 medulloblastoma cells, cell-based, cisplatin and BGB IC40 combos (AID 1671462);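 further: cells exposed to compound for four days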", "conditions": "measured here: combination with cisplatin, at 0.5 µM, stronger effect = higher value"}
{"smiles": "COc1ccccc1S(=O)(=O)Nc1ccc2c(c1)CN(C)C(=O)N2", "inhibition": "-32.4%"}
{"smiles": "Cc1cc(C#N)cc(C)c1Oc1nc(Nc2ccc(C#N)cc2)nc(N)c1Br", "inhibition": "-23%"}
{"smiles": "Nc1ncn(C2OC(CO)C(O)C2O)c(=O)n1", "note": "(stereo unspecified)", "inhibition": "6.83%"}
{"smiles": "Cc1cc(C)c(Nc2ccnc(Nc3ccc(C#N)cc3)n2)c(C)c1", "inhibition": "-16.3%"}
{"smiles": "COc1ccc(CC(N)C(=O)NC2C(CO)OC(n3cnc4c(N(C)C)ncnc43)C2O)cc1", "note": "(stereo unspecified)", "inhibition": "49.2% and 73.8%"}
{"smiles": "O=c1ccn(C2OC(CO)C(O)C2O)c(=O)[nH]1", "note": "(stereo unspecified)", "inhibition": "22.8% and -4.28%"}
{"smiles": "CC=C1NC(=O)C2CSSCCC=CC(CC(=O)NC(C(C)C)C(=O)N2)OC(=O)C(C(C)C)NC1=O", "note": "(stereo unspecified)", "inhibition": "92.6% and 90.7%"}
{"smiles": "CN(C)CC(=O)Nc1ccc2[nH]c(=O)c3ccccc3c2c1", "inhibition": "-0.146% and -31.4% and -63.1%"}
{"smiles": "CC1OC(n2cc(F)c(=O)[nH]c2=O)C(O)C1O", "note": "(stereo unspecified)", "inhibition": "-22.5%"}
{"smiles": "Nc1ccn(C2OC(CO)C(O)C2(F)F)c(=O)n1", "note": "(stereo unspecified)", "inhibition": "68.2% and 64.5% and 57.4%"}
{"smiles": "Cc1cn(C2CC(N=[N+]=[N-])C(CO)O2)c(=O)[nH]c1=O", "note": "(stereo unspecified)", "inhibition": "-39.9% and -10.1%"}
{"smiles": "CC(C=CC(=O)NO)=CC(C)C(=O)c1ccc(N(C)C)cc1", "note": "(stereo unspecified)", "inhibition": "87.1%"}
{"smiles": "NC(=S)NN=Cc1ncccc1N", "inhibition": "3.15%"}
{"smiles": "CC(C)(C#N)c1ccc(N2C(=O)OCc3cnc4ccc(-c5cnc6ccccc6c5)cc4c32)cc1", "inhibition": "7.95%"}
{"smiles": "CC1CN(c2c(F)c(N)c3c(=O)c(C(=O)O)cn(C4CC4)c3c2F)CC(C)N1", "note": "(stereo unspecified)", "inhibition": "-22.2%"}
{"smiles": "CCCCN(Cc1ccc(C(=O)NO)cc1)C(=O)Nc1ccccc1", "inhibition": "39% and 19%"}
{"smiles": "O=c1[nH]cnc2c1ncn2C1OC(CO)C(O)C1O", "note": "(stereo unspecified)", "inhibition": "-12.7% and -17.5%"}
{"smiles": "Cc1cc(C=CC#N)cc(C)c1Nc1ccnc(Nc2ccc(C#N)cc2)n1", "inhibition": "0.155%"}
{"smiles": "CC(Oc1cc(-c2cnn(C3CCNCC3)c2)cnc1N)c1c(Cl)ccc(F)c1Cl", "note": "(stereo unspecified)", "inhibition": "33%"}
{"smiles": "O=C(O)c1cc2cccc([N+](=O)[O-])c2[nH]1", "inhibition": "5.09%"}
{"smiles": "O=c1[nH]c(=O)n(C2CC(O)C(CO)O2)cc1I", "note": "(stereo unspecified)", "inhibition": "-10.4%"}
{"test": "growth inhibition of RCMB18 medulloblastoma cells, cell-based, cisplatin and BGB IC40 combos (AID 1671462);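 further: cells exposed to compound for four days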", "conditions": "single agent, at 5 µM, stronger effect = higher value"}
{"smiles": "COc1ccccc1S(=O)(=O)Nc1ccc2c(c1)CN(C)C(=O)N2", "inhibition": "7.98%"}
{"smiles": "Cc1cc(C#N)cc(C)c1Oc1nc(Nc2ccc(C#N)cc2)nc(N)c1Br", "inhibition": "-29.9%"}
{"smiles": "Nc1ncn(C2OC(CO)C(O)C2O)c(=O)n1", "note": "(stereo unspecified)", "inhibition": "41.5%"}
{"smiles": "Cc1cc(C)c(Nc2ccnc(Nc3ccc(C#N)cc3)n2)c(C)c1", "inhibition": "17.4%"}
{"smiles": "COc1ccc(CC(N)C(=O)NC2C(CO)OC(n3cnc4c(N(C)C)ncnc43)C2O)cc1", "note": "(stereo unspecified)", "inhibition": "95.9% and 95.4%"}
{"smiles": "O=c1ccn(C2OC(CO)C(O)C2O)c(=O)[nH]1", "note": "(stereo unspecified)", "inhibition": "-1.69% and -19.5%"}
{"smiles": "CC=C1NC(=O)C2CSSCCC=CC(CC(=O)NC(C(C)C)C(=O)N2)OC(=O)C(C(C)C)NC1=O", "note": "(stereo unspecified)", "inhibition": "96.6% and 90.8%"}
{"smiles": "CN(C)CC(=O)Nc1ccc2[nH]c(=O)c3ccccc3c2c1", "inhibition": "-17.1% and -32.1% and -45.8%"}
{"smiles": "CC1OC(n2cc(F)c(=O)[nH]c2=O)C(O)C1O", "note": "(stereo unspecified)", "inhibition": "-11.4%"}
{"smiles": "Nc1ccn(C2OC(CO)C(O)C2(F)F)c(=O)n1", "note": "(stereo unspecified)", "inhibition": "10.1% and 16.5% and 18.8%"}
{"smiles": "Cc1cn(C2CC(N=[N+]=[N-])C(CO)O2)c(=O)[nH]c1=O", "note": "(stereo unspecified)", "inhibition": "-41.5% and -29.4%"}
{"smiles": "CC(C=CC(=O)NO)=CC(C)C(=O)c1ccc(N(C)C)cc1", "note": "(stereo unspecified)", "inhibition": "98.2%"}
{"smiles": "NC(=S)NN=Cc1ncccc1N", "inhibition": "-34.2%"}
{"smiles": "CC(C)(C#N)c1ccc(N2C(=O)OCc3cnc4ccc(-c5cnc6ccccc6c5)cc4c32)cc1", "inhibition": "19.4%"}
{"smiles": "CC1CN(c2c(F)c(N)c3c(=O)c(C(=O)O)cn(C4CC4)c3c2F)CC(C)N1", "note": "(stereo unspecified)", "inhibition": "-18.8%"}
{"smiles": "CCCCN(Cc1ccc(C(=O)NO)cc1)C(=O)Nc1ccccc1", "inhibition": "15.2% and 39.4%"}
{"smiles": "O=c1[nH]cnc2c1ncn2C1OC(CO)C(O)C1O", "note": "(stereo unspecified)", "inhibition": "-19.5% and -20.5%"}
{"smiles": "Cc1cc(C=CC#N)cc(C)c1Nc1ccnc(Nc2ccc(C#N)cc2)n1", "inhibition": "-17.1%"}
{"smiles": "CC(Oc1cc(-c2cnn(C3CCNCC3)c2)cnc1N)c1c(Cl)ccc(F)c1Cl", "note": "(stereo unspecified)", "inhibition": "51.6%"}
{"smiles": "O=C(O)c1cc2cccc([N+](=O)[O-])c2[nH]1", "inhibition": "-41.3%"}
{"smiles": "O=c1[nH]c(=O)n(C2CC(O)C(CO)O2)cc1I", "note": "(stereo unspecified)", "inhibition": "-39.8%"}
